Reference: PubChem BioAssay (EPA / NIEHS)
Results filed as inconclusive are left out. The source made the active and inactive calls. How the source made its calls, unless noted: active means hit-call score of the fitted dose curve at least 0.9, where 1 is the maximum; inactive means score below 0.9.

What was measured:
[1] = target: Retinoic acid receptor RXR-alpha (Homo sapiens) (UniProt P19793); assay: ATG_RXRa_TRANS: Attagene TRANS-FACTORIAL HepG2 Assay for human Retinoid X Receptor alpha (RXRa) (AID 2283012; active means hit-call score of the fitted dose curve at least 0.9, where 1 is the maximum)
Procedure, shortened: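 HepG2 cells transiently transfected with multiplexed GAL4-UAS reporter units and chimeric NR-GAL4 fusions, dosed 24 h. Reporter mRNA measured by RT-PCR, FAM labelling, HpaI digestion and capillary electrophoresis; gain-of-signal fitted relative to DMSO baseline.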

[2] = target: human Retinoid X Receptor beta (RXRb), RXRB (gene 6257) (UniProt P28702); assay: ATG_RXRb_TRANS: Attagene TRANS-FACTORIAL HepG2 Assay for human Retinoid X Receptor beta (RXRb) (AID 2283013; active means hit-call score of the fitted dose curve at least 0.9, where 1 is the maximum)
Procedure, shortened: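 HepG2 cells transiently transfected with multiplexed reporter units driven by GAL4-UAS and exogenous chimeric NR-Gal4 proteins; treated 24 h. Reporter mRNA measured by RT-PCR, 6-FAM labelling and capillary electrophoresis; gain-of-signal fitted versus DMSO baseline.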

[3] = read-out: E-selectin (Homo sapiens) (UniProt P16581); assay: BSK_3C_Eselectin: BioMAP Diversity Plus: 3C Assay for Eselectin Biomarker Activity (AID 2283015); conditions: primary human endothelial cells (HUVEC); actives raise or lower the signal
Procedure, shortened: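 Primary human umbilical vein endothelial cells (3C system) were dosed with chemical and cell-surface E-selectin measured by ELISA 24 h later. Bidirectional curve fitting used DMSO as negative control and baseline.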

[4] = read-out: Interleukin-1 alpha (IL1a), IL1A (gene 3552); assay: BSK_BE3C_IL1a: BioMAP Diversity Plus: BE3C Assay for Interleukin-1 alpha (IL1a) Biomarker Activity (AID 2283016); conditions: primary human bronchial epithelial cells; actives raise or lower the signal
Procedure, shortened: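 Human primary bronchial epithelial cells (BE3C system) were dosed with compound and IL-1a measured by ELISA 24 h later. Activity was fitted bidirectionally against DMSO baseline; cytotoxicity was tracked in parallel cultures by SRB total-protein staining.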

[5] = read-out: Monocyte Chemoattractant Protein-1 (MCP1), CCL2 (gene 6347); assay: BSK_3C_MCP1: BioMAP Diversity Plus: 3C Assay for Monocyte Chemoattractant Protein-1 (MCP1) Biomarker Activity (AID 2283017); conditions: primary human endothelial cells (HUVEC); actives raise or lower the signal
Procedure, shortened: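 Primary human umbilical vein endothelial cells (3C system) were exposed to test chemical for 24 h, after which MCP-1 was quantified by ELISA. Activity was fitted bidirectionally against DMSO as negative control and baseline.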

[6] = read-out: Monocyte Chemoattractant Protein-1 (MCP1), CCL2 (gene 6347); assay: BSK_4H_MCP1: BioMAP Diversity Plus: 4H Assay for Monocyte Chemoattractant Protein-1 (MCP1) Biomarker Activity (AID 2283018); conditions: primary human endothelial cells (HUVEC); actives raise or lower the signal
Procedure, shortened: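 Human umbilical vein endothelial cells (4H system) dosed with chemical; MCP-1 measured by ELISA 24 h after dosing. Bidirectional curve fitting against DMSO negative control as baseline; parallel SRB total-protein staining tracks overt cytotoxicity.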

[7] = read-out: Human Leukocyte Antigen - DR isotype (HLADR), HLA-DRA (gene 3122); assay: BSK_3C_HLADR: BioMAP Diversity Plus: 3C Assay for Human Leukocyte Antigen - DR isotype (HLADR) Biomarker Activity (AID 2283019); conditions: primary human endothelial cells (HUVEC); actives raise or lower the signal
Procedure, shortened: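 Primary human umbilical vein endothelial cells (3C system) were dosed with compound and cell-surface HLA-DR was quantified by ELISA at 24 h. Activity was fitted bidirectionally against DMSO as negative control and baseline.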

[8] = read-out: Interleukin-8 (IL8), CXCL8 (gene 3576); assay: BSK_3C_IL8: BioMAP Diversity Plus: 3C Assay for Interleukin-8 (IL8) Biomarker Activity (AID 2283020); conditions: primary human endothelial cells (HUVEC); actives raise or lower the signal
Procedure, shortened: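 Primary human umbilical vein endothelial cells (3C system) were exposed to test chemical for 24 h, then IL-8 was quantified by ELISA. Responses were fitted bidirectionally against DMSO vehicle as baseline.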

[9] = read-out: Monokine induced gamma interferon (MIG), CXCL9 (gene 4283); assay: BSK_3C_MIG: BioMAP Diversity Plus: 3C Assay for Monokine induced gamma interferon (MIG) Biomarker Activity (AID 2283021); conditions: primary human endothelial cells (HUVEC); actives raise or lower the signal;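 on AC50: MIG protein level measured by immunoassay in the treated endothelial cultures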
Procedure, shortened: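 Primary human umbilical vein endothelial cells in the 3C system were exposed to chemical for 24 h, after which MIG was quantified by ELISA. Activity was fitted bidirectionally against DMSO as negative control and baseline.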

[10] = target: human Vitamin D Receptor (VDR), VDR (gene 7421) (UniProt P11473); assay: ATG_VDR_TRANS: Attagene TRANS-FACTORIAL HepG2 Assay for human Vitamin D Receptor (VDR) (AID 2283022; active means hit-call score of the fitted dose curve at least 0.9, where 1 is the maximum)
Procedure, shortened: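 HepG2 cells were transiently transfected with multiple GAL4-UAS reporter units, so signal reflects exogenous chimeric receptor-Gal4 activity. After 24 h compound exposure, reporter mRNA was measured by RT-PCR, fluorescent labelling and capillary electrophoresis, fitted for gain of signal versus DMSO.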

[11] = BSK_3C_SRB: Viability Assessment in the BioMAP Diversity Plus: 3C Assay (AID 2283023); conditions: primary human endothelial cells (HUVEC);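 further: fitted both ways against DMSO so a hit may be signal rise or drop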
Procedure, shortened: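 Primary human umbilical vein endothelial cells in the 3C system were read 24 h after compound dosing. Total protein was stained with 0.1% sulforhodamine B after 10% TCA fixation and read at 560 nm, with bidirectional fitting against DMSO as baseline.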

[12] = read-out: Matrix Metallopeptidase 1 (MMP1), MMP1 (gene 4312); assay: BSK_BE3C_MMP1: BioMAP Diversity Plus: BE3C Assay for Matrix Metallopeptidase 1 (MMP1) Biomarker Activity (AID 2283024); conditions: primary human bronchial epithelial cells; actives raise or lower the signal
Procedure, shortened: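 Primary human bronchial epithelial cells were dosed with test chemicals, and MMP1 levels were measured by ELISA 24 h later. Data were fitted bidirectionally against DMSO as the negative control and activity baseline.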

[13] = BSK_3C_Vis: BioMAP Diversity Plus: 3C Assay for Morphology Visualization (AID 2283025); conditions: primary human endothelial cells (HUVEC);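 further: fitted both ways so gain or loss versus DMSO counts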
Procedure, shortened: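 Human umbilical vein endothelial cells in the 3C system were imaged by light microscopy 24 h after chemical dosing to record cell morphology. Activity was fitted bidirectionally against DMSO as negative control and baseline; the endpoint serves as a background control.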

[14] = read-out: Pselectin, SELP (gene 6403); assay: BSK_4H_Pselectin: BioMAP Diversity Plus: 4H Assay for Pselectin Biomarker Activity (AID 2283026); conditions: primary human endothelial cells (HUVEC); actives raise or lower the signal
Procedure, shortened: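 Primary human umbilical vein endothelial cells were exposed to test chemical for 24 h, then cell-surface P-selectin was quantified by ELISA. Activity was fitted bidirectionally against DMSO as negative control and baseline.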

[15] = BSK_4H_SRB: Viability Assessment in the BioMAP Diversity Plus: 4H Assay (AID 2283027); conditions: primary human endothelial cells (HUVEC);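 further: cells exposed to compound for 24 h before staining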;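 on AC50: curves fitted both ways versus DMSO so AC50 may be loss or gain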
Procedure, shortened: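 Human umbilical vein endothelial cells, 24 h after chemical dosing; total protein measured by 0.1% sulforhodamine B staining after 10% TCA fixation, read at 560 nm. Bidirectional fitting against DMSO.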

[16] = BSK_BE3C_SRB: Viability Assessment in the BioMAP Diversity Plus: BE3C Assay (AID 2283028); conditions: primary human bronchial epithelial cells;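 on AC50: fitted both ways so AC50 may mark signal gain or loss versus DMSO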
Procedure, shortened: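 Human primary bronchial epithelial cells were exposed to test chemicals for 24 h. Total protein in parallel cultures was then measured by staining with 0.1% sulforhodamine B after 10% TCA fixation, with absorbance read at 560 nm. Activity was fitted bidirectionally against DMSO.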

[17] = read-out: Thrombomodulin, THBD (gene 7056); assay: BSK_3C_Thrombomodulin: BioMAP Diversity Plus: 3C Assay for Thrombomodulin Biomarker Activity (AID 2283029); conditions: primary human endothelial cells (HUVEC); actives raise or lower the signal
Procedure, shortened: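 Primary human umbilical vein endothelial cells (3C system) were exposed to chemical for 24 h, then thrombomodulin levels were measured by ELISA. Activity was fitted bidirectionally against the DMSO negative control as baseline.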

[18] = read-out: Urokinase-type plasminogen activator receptor (uPAR), PLAUR (gene 5329); assay: BSK_4H_uPAR: BioMAP Diversity Plus: 4H Assay for Urokinase-type plasminogen activator receptor (uPAR) Biomarker Activity (AID 2283030); conditions: primary human endothelial cells (HUVEC); actives raise or lower the signal
Procedure, shortened: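 Primary human umbilical vein endothelial cells were exposed to chemical for 24 h before cell-surface uPAR was quantified by ELISA. Activity was fitted bidirectionally against the DMSO negative control baseline.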

[19] = read-out: Vascular endothelial growth factor receptor 2 (Homo sapiens) (UniProt P35968); assay: BSK_4H_VEGFRII: BioMAP Diversity Plus: 4H Assay for Vascular endothelial growth factor receptor 2 (VEGFR2) Biomarker Activity (AID 2283031); conditions: primary human endothelial cells (HUVEC); actives raise or lower the signal;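 on AC50: cell-surface VEGFR2 protein level quantified by ELISA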
Procedure, shortened: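 Primary human umbilical vein endothelial cells in the BioMAP 4H system were dosed with test chemical, and 24 h later VEGFRII was measured by ELISA. Activity was fitted bidirectionally against DMSO as negative control and baseline.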

[20] = target: human Thyroid Receptor alpha (THRa1), THRA (gene 7067) (UniProt P10827); assay: ATG_THRa1_TRANS: Attagene TRANS-FACTORIAL HepG2 Assay for human Thyroid Receptor alpha (THRa1) (AID 2283014; active means hit-call score of the fitted dose curve at least 0.9, where 1 is the maximum)
Procedure, shortened: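 HepG2 cells transiently transfected with multiplexed GAL4-UAS reporter units for exogenous chimeric THRa1-Gal4; reporter mRNA measured 24 h after dosing by RT-PCR, 6-FAM labelling, HpaI digestion and capillary electrophoresis. Gain-of-signal fitted versus DMSO baseline.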

Measured: AC50

Sequence of Retinoic acid receptor RXR-alpha (Homo sapiens) (P19793 whole entry, looked up, the tested form may be a part): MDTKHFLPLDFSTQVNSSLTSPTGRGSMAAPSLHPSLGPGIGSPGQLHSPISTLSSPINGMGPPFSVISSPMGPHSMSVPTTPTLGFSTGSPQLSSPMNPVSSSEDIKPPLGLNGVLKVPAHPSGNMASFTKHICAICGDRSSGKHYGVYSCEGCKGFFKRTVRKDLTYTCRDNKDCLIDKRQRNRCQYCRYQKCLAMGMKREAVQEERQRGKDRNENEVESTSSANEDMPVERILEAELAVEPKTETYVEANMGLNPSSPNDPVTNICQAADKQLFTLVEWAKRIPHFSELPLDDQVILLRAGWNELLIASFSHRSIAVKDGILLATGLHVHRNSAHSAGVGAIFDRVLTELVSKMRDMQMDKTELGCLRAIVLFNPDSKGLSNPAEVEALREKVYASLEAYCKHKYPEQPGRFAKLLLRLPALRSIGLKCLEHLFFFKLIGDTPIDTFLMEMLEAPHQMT
Sequence of E-selectin (Homo sapiens) (P16581 whole entry, looked up): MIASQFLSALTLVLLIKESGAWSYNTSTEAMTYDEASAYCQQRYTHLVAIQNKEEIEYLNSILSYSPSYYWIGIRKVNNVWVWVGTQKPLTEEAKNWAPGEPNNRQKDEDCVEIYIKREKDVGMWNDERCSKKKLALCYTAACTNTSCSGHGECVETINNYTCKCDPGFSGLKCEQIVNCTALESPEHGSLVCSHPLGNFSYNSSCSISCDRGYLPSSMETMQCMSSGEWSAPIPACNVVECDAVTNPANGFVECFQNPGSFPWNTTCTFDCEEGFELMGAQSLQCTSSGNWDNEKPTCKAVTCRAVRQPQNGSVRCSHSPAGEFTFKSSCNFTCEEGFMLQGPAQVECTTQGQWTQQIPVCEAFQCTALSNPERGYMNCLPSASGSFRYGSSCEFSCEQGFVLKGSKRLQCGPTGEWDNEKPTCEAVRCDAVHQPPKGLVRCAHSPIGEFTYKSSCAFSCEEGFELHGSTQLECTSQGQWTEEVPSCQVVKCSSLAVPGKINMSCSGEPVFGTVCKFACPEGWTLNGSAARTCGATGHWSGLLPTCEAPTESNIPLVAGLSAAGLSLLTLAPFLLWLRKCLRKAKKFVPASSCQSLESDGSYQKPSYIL
Sequence of human Retinoid X Receptor beta (RXRb), RXRB (gene 6257) (P28702 whole entry, looked up, the tested form may be a part): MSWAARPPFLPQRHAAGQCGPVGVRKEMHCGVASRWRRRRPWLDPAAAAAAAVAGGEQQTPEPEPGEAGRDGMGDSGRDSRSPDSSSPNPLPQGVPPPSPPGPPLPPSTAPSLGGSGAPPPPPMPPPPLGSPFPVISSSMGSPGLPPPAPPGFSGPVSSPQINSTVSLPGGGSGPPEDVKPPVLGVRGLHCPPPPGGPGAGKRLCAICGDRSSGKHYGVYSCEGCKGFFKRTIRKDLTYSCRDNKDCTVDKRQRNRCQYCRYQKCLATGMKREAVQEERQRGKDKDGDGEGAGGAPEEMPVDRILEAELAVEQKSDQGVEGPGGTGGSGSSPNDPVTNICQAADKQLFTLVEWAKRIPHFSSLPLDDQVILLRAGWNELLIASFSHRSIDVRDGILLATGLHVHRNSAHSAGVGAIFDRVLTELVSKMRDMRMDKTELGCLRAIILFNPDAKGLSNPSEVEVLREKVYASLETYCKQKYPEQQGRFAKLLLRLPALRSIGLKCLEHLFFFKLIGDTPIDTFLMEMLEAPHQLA
Sequence of human Vitamin D Receptor (VDR), VDR (gene 7421) (P11473 whole entry, looked up, the tested form may be a part): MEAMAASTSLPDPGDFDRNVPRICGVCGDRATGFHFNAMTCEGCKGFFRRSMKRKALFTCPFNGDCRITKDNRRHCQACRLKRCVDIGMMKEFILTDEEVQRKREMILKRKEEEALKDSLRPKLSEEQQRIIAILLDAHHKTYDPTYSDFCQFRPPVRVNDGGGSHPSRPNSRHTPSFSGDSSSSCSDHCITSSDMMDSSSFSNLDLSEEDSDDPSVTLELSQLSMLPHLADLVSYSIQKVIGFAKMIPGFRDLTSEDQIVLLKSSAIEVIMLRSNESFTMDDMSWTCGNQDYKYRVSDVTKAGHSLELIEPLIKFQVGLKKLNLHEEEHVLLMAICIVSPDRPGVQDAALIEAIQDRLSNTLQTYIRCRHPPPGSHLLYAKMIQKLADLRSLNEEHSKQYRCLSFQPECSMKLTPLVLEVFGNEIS
Sequence of human Thyroid Receptor alpha (THRa1), THRA (gene 7067) (P10827 whole entry, looked up, the tested form may be a part): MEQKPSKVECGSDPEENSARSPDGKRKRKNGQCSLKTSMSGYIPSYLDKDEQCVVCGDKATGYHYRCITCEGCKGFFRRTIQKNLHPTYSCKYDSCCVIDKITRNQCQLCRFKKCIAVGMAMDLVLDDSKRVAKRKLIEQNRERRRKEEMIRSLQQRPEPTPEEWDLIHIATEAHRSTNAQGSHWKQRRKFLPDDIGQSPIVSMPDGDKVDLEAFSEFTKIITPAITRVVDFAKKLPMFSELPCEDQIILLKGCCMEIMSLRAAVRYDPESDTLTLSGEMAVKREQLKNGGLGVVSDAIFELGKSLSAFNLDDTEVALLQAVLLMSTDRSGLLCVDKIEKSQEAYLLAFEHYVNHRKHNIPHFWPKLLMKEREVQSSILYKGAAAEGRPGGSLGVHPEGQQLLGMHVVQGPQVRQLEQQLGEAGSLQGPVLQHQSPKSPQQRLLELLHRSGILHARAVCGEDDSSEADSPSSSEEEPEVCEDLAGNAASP

c1ccc(Oc2ccccc2)cc1
inactive: [1] | [4] | [9] | [10] | [12] | [16] | [17] | [18] | [19]
active: [2] 114 µM | [3] 35.9 µM | [5] 30.3 µM | [6] 32.9 µM | [7] 32.8 µM | [8] 20 µM | [11] 30 µM | [13] 37.8 µM | [14] 30.8 µM | [15] 31.3 µM

CC(C)=CCCC(C)CCOC=O (stereo unspecified)
inactive: [1] | [2] | [20] | [10]

Nc1c(S(=O)(=O)O)cc(Br)c2c1C(=O)c1ccccc1C2=O
inactive: [1] | [2] | [20] | [10]

CC(C=O)Cc1ccc(C(C)(C)C)cc1 (stereo unspecified)
inactive: [1] | [2] | [4] | [8] | [9] | [10] | [12] | [16] | [17]
active: [3] 30.8 µM | [5] 30.6 µM | [6] 20 µM | [7] 30.3 µM | [11] 31.2 µM | [13] 37.8 µM | [14] 31.1 µM | [15] 30.1 µM | [18] 29.7 µM | [19] 32.9 µM

Nc1ccc(N)c2c1C(=O)c1ccccc1C2=O
inactive: [1] | [2] | [20] | [10]

COc1ccc(N)c([N+](=O)[O-])c1
inactive: [1] | [2] | [20] | [10]

C=CCCC(=O)/C=C/C1C(C)=CCCC1(C)C (stereo unspecified)
inactive: [1] | [20] | [10]
active: [2] 25.2 µM

CCCCCCCCCCCCCC(=O)OCC(O)CO (stereo unspecified)
inactive: [1] | [2] | [20] | [10]

C=CC(C)(O)CCC=C(C)C (stereo unspecified)
not listed: [13] | [20]
inactive: all other assays above

O=C(CS)OCCOC(=O)CS
inactive: [1] | [2] | [10]

CCc1cc(C(C)(C)C)c(O)c(C(C)(C)C)c1
active: [1] 11.3 µM | [2] 0.325 µM
inactive: [10]

CCCCCCCCCC(C)C=O (stereo unspecified)
inactive: [1] | [2] | [10]

CC(=O)C1(C)CC2=C(CCCC2(C)C)CC1C (stereo unspecified)
inactive: [1] | [17]
active: [2] 36.1 µM | [4] 20 µM | [5] 11 µM | [6] 10.4 µM | [7] 10.4 µM | [8] 5.52 µM | [9] 20 µM | [11] 8.86 µM | [12] 27.5 µM | [13] 8.8 µM | [14] 5.95 µM | [15] 6.99 µM | [16] 27.1 µM | [18] 5.19 µM | [19] 5.33 µM

CCOc1ccccc1O
inactive: [1] | [20]

O=CN1CCOCC1
not listed: [10] | [13] | [20]
inactive: all other assays above

CC(C)=CCCC(C)CC(=O)O (stereo unspecified)
inactive: [1] | [2] | [10]

CCCCOCC
inactive: [1] | [2] | [10]
